# Reference: the supplement of paper PMC8728848
# This is one part of a sample in which the strongest signals are shown more often than they occur.
# How the values were obtained:
# Assay in all cases: glycan array binding signal (z-score within array); higher = stronger binding
# Conditions in all cases: glycan notation: IUPAC condensed, linker removed
# Fuc(a1-2)Gal = target: Fuc(a1-2)Gal
# How it was run: (§1)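 The Consortium for Functional Glycomics database supplied 3228 glycan arrays, of which those lacking an available protein sequence were dropped. The binding signal, a within-array Z-score, was averaged across arrays of the same protein sequence and across linkers. Negative scores can be read as non-binding.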
# Fuc(a1-2)[Gal(a1-3)]Gal = target: Fuc(a1-2)[Gal(a1-3)]Gal
# How it was run: as §1
# [1] = target: Fuc(a1-3)[Gal3S(b1-4)]Glc6S
# How it was run: as §1
# Gal(a1-3)GalNAc = target: Gal(a1-3)GalNAc
# How it was run: as §1
# Gal(a1-4)Gal(b1-4)Glc = target: Gal(a1-4)Gal(b1-4)Glc
# How it was run: as §1
# Gal(a1-4)GlcNAc = target: Gal(a1-4)GlcNAc
# How it was run: as §1
# Gal(b1-2)Gal = target: Gal(b1-2)Gal
# How it was run: as §1
# [2] = target: Gal(b1-4)GalNAc(a1-3)[Fuc(a1-2)]Gal(b1-4)GlcNAc
# How it was run: as §1
# [3] = target: Gal(b1-4)GlcNAc(b1-3)GalNAc
# How it was run: as §1
# Gal3S(b1-4)GlcNAc = target: Gal3S(b1-4)GlcNAc
# How it was run: as §1
# [4] = target: Gal3S(b1-4)[Fuc(a1-3)]Glc
# How it was run: as §1
# GalNAc(b1-4)GlcNAc = target: GalNAc(b1-4)GlcNAc
# How it was run: as §1
# GlcA(b1-3)Gal = target: GlcA(b1-3)Gal
# How it was run: as §1
# [5] = target: GlcNAc(b1-4)GlcNAc(b1-4)GlcNAc(b1-4)GlcNAc(b1-4)GlcNAc(b1-4)GlcNAc
# How it was run: as §1
# [6] = target: Neu5Ac(a2-3)Gal(b1-3)GalNAc
# How it was run: as §1
# [7] = target: Neu5Ac(a2-3)Gal(b1-3)GalNAc(b1-3)Gal(a1-4)Gal(b1-4)Glc
# How it was run: as §1
# [8] = target: Neu5Ac(a2-3)Gal(b1-3)GalNAc(b1-4)[Neu5Ac(a2-3)]Gal(b1-4)Glc
# How it was run: as §1
# [9] = target: Neu5Ac(a2-3)Gal(b1-3)[Neu5Ac(a2-6)]GalNAc
# How it was run: as §1
# Neu5Ac(a2-3)Gal(b1-4)Glc = target: Neu5Ac(a2-3)Gal(b1-4)Glc
# How it was run: as §1
# [10] = target: Neu5Ac(a2-3)Gal(b1-4)GlcNAc(b1-2)Man(a1-3)[GlcNAc(b1-2)Man(b1-4)GlcNAc(b1-2)Man(a1-6)]Man(b1-4)GlcNAc(b1-4)GlcNAc
# How it was run: as §1
# [11] = target: Neu5Ac(a2-3)Gal(b1-4)GlcNAc(b1-6)[Neu5Ac(a2-3)Gal(b1-3)]GalNAc
# How it was run: as §1
# [12] = target: Neu5Ac(a2-3)Gal(b1-4)GlcNAc6S
# How it was run: as §1
# [13] = target: Neu5Ac(a2-3)Gal(b1-4)[Fuc(a1-3)]GlcNAc(b1-3)Gal(b1-4)[Fuc(a1-3)]GlcNAc(b1-3)Gal(b1-4)[Fuc(a1-3)]GlcNAc
# How it was run: as §1
# [14] = target: Neu5Ac(a2-3)GalNAc(b1-4)GlcNAc
# How it was run: as §1
# [15] = target: Neu5Ac(a2-6)Gal(b1-4)GlcNAc(b1-2)Man(a1-3)[GlcNAc(b1-2)Man(a1-6)]Man(b1-4)GlcNAc(b1-4)GlcNAc
# How it was run: as §1
# [16] = target: Neu5Ac(a2-6)Gal(b1-4)GlcNAc(b1-2)Man(a1-6)[GlcNAc(b1-2)Man(a1-3)]Man(b1-4)GlcNAc(b1-4)GlcNAc
# How it was run: as §1
# [17] = target: Neu5Ac(a2-6)GalNAc(b1-4)GlcNAc
# How it was run: as §1
binder,measurement,setting,value
"LYVE-1 (Homo sapiens), Q9Y5Y7 (protein) MARCFSLVLLLTSIWTTRLLVQGSLRAEELSIQVSCRIMGITLVSKKANQQLNFTEAKEACRLLGLSLAGKDQVETALKASFETCSYGWVGDGFVVISRISPNPKCGKNGVGVLIWKVPVSRQFAAYCYNSSDTWTNSCIPEIITTKDPIFNTQTATQTTEFIVSDSTYSVASPYSTIPAPTTTPPAPASTSIPRRKKLICVTEVFMETSTMSTETEPFVENKAAFKNEAAGDPEVKFNWYVDGVEVHNAKPREEQYNSTYRVVSLVTVLHQDWLNGKEYKCKVSNKALPAPIEKTISKAKGQPREPQVYTLPPSRDELTKNQVSLTCLVKGFYPSDIAVEWESNGQPENNYKTTPPVLDSDGSFFLYSKLTVDKSRWQQGNVFSCSVMHEALHNHYTQRSLSLSPGK",glycan array binding signal (z-score),Fuc(a1-2)Gal,-0.222
same,glycan array binding signal (z-score),Fuc(a1-2)[Gal(a1-3)]Gal,0.242
same,glycan array binding signal (z-score),[1],-0.066
same,glycan array binding signal (z-score),Gal(a1-3)GalNAc,-0.27
same,glycan array binding signal (z-score),Gal(a1-4)Gal(b1-4)Glc,-0.09
same,glycan array binding signal (z-score),Gal(a1-4)GlcNAc,-0.269
same,glycan array binding signal (z-score),Gal(b1-2)Gal,-0.409
same,glycan array binding signal (z-score),[2],-0.338
same,glycan array binding signal (z-score),[3],-0.411
same,glycan array binding signal (z-score),Gal3S(b1-4)GlcNAc,-0.036
same,glycan array binding signal (z-score),[4],-0.34
same,glycan array binding signal (z-score),GalNAc(b1-4)GlcNAc,-0.259
same,glycan array binding signal (z-score),GlcA(b1-3)Gal,-0.466
same,glycan array binding signal (z-score),[5],-0.624
same,glycan array binding signal (z-score),[6],3.93
same,glycan array binding signal (z-score),[7],1.74
same,glycan array binding signal (z-score),[8],4.82
same,glycan array binding signal (z-score),[9],0.133
same,glycan array binding signal (z-score),Neu5Ac(a2-3)Gal(b1-4)Glc,0.324
same,glycan array binding signal (z-score),[10],-0.128
same,glycan array binding signal (z-score),[11],6.79
same,glycan array binding signal (z-score),[12],-0.351
same,glycan array binding signal (z-score),[13],5.13
same,glycan array binding signal (z-score),[14],3.73
same,glycan array binding signal (z-score),[15],-0.596
same,glycan array binding signal (z-score),[16],-0.436
same,glycan array binding signal (z-score),[17],2.4
